# “And” between values parts separate entries of the source, which are not always exact repeats. Equal values may be shown once. Inconclusive results are not listed. The source made the active and inactive calls. Calls come from the whole dose curve; as a rule, active = well fitted curve in either direction with a large enough effect; inconclusive = small, poorly fitted or top-dose-only effect; inactive = no such curve, though single readings can be large or run the other way.
# Molecular target: Lysosomal alpha-glucosidase (Homo sapiens) (UniProt P10253)
# Assay: Confirmation of Inhibitors and Activators of Purified Human alpha-Glucosidase Using an Alternate Red Fluorescent Susbtrate
# Details: purified enzyme, red fluorogenic substrate; series mostly up to 63.4 µM; activity change, negative = inhibition: at the top concentration
# Description: NIH Chemical Genomics Center [NCGC]
# NIH Molecular Libraries Probe Production centers Network [MLPCN]
# Assay Submitter (PI): Wei Zheng
# Alpha-glucosidase is responsible for hydrolysis of terminal, non-reducing 1,4-linked alpha-D-glucose residues with release of alpha-D-glucose. It is a lysosomal hydrolase that is required for the degradation of a small percentage (1-3%) of cellular glycogen in human. Deficiency of this enzyme results in glycogen-storage disease type II (GSDII), also referred to as Pompe disease, an autosomal recessive disorder. Structurally normal glycogen is accumulated in lysosomes and cytoplasm in affected patients, primarily in muscle tissues. Excessive glycogen storage within lysosomes may interrupt normal functioning of other organelles and leads to cellular injury. In turn, this leads to enlargement and dysfunction of the entire organ involved (eg, cardiomyopathy and muscle weakness).
# It has reported that the improper folding and trafficking of alpha-glucosidase resultinged from the genetic mutations may account for a significant number of Pomrope patients. […] We optimized this alpha-glucosidase assay in 1536-well plate format for identifying the novel small molecule inhibitors with the structures other than the sugar analogs in order to develop the new pharmacological chaperones. This assay attempted to confirm hits from the primary screening using an alternate fluor than the primary screen used.
# NCGC Assay Protocol Summary:
# This is a fluorogenic enzyme assay with resorufin-alpha-D-pyranoside as the substrate and recombinant human alpha-glucosidase as the enzyme preparation. Upon the hydrolysis of this fluorogenic substrate, the resulting product, resorufin, can be excited at 573 nm and emits at 610 nm which can be detected by a standard fluorescence plate reader. Data were normalized to the controls for basal activity (without enzyme) and 100% activity (with enzyme). The AC50 values were determined from concentration-response data modeled with the standard Hill equation.
# Assay buffer: 50 mM citric acid (titrated with potassium phosphate to pH 5.0), 0.005% Tween-20, pH 5.0. (pH 5.0 is an optimal condition for this enzyme assay)
# 1536-well assay protocol for the human alpha-glucosidase:
# (1) Add 2 ul/well of enzyme (4 nM final)
# (2) Add 23 nL compounds in DMSO solution. The final titration was 0.7 nM to 77 uM.
# (3) Add 1 ul of substrate (400 uM final)
# (4) Incubate at room temperature for 20 min.
# (5) Add 2 ul stop solution (1M NaOH and 1M Glycine mixture, pH 10)
# (6) Detect the assay plate in a ViewLux plate reader (PerkinElmer) with Ex=365 nm and Em=440nm.
# Keywords: Alpha-glucosidase, Pompe Disease, pharmacological chaperone, chaperone therapy, high throughput screening, alpha-glucosidase inhibitor, MLSMR, MLSCN, NIH Roadmap, qHTS and NCGC
Structure (SMILES),Potency,"activity change, negative = inhibition"
CCCN1CNc2c(c(=O)[nH]c(=S)n2CCc2cc(C)ccc2C)C1,3.16 µM (active),–
CCCN1CNc2c(c(=O)[nH]c(=S)n2CCc2ccc3c(c2)OCCO3)C1,1.12 µM (active),–
CCCN1CNc2c(c(=O)[nH]c(=S)n2CCc2cc(Cl)cc(Cl)c2)C1,2 µM (active),–
O=C1Cc2cc(S(=O)(=O)N3CCNCC3)ccc2N1,–,-15.6% (inactive)
CCCN1CNc2c(c(=O)[nH]c(=S)n2CCc2ccc(OC)cc2OC)C1,2.51 µM (active),–
CCCN1CNc2c(c(=O)[nH]c(=S)n2CCCc2ccccc2)C1,31.6 µM (active),–
N#Cc1ccc(N2CCN(S(=O)(=O)c3ccc4c(c3)CC(=O)N4)CC2)cc1,3.26 µM [inhibitor] (active),–
Clc1ncc(C#Cc2ccccc2)c2ncncc12,–,3.52% (inactive)
CCCN1CNc2c(c(=O)[nH]c(=S)n2CCc2ccc(OC)c(OC)c2)C1,2 µM (active),–
OC[C@H]1NC[C@@H](O)[C@@H]1O,–,-83.5% (inactive)
CC(=O)N1CCN(S(=O)(=O)c2ccc3c(c2)CC(=O)N3)CC1,14.9 µM [inhibitor] (active),–
CCCN1CNc2c(c(=O)[nH]c(=S)n2CCc2cccc(OC)c2OC)C1,10 µM (active),–
CCCN1CNc2c(c(=O)[nH]c(=O)n2CCc2ccc(OC)c(OC)c2)C1,14.1 µM (active),–
CCCN1CNc2c(c(=O)[nH]c(=S)n2CCc2ccsc2)C1,25.1 µM (active),–
CC(=O)c1ccc(N2CCN(S(=O)(=O)c3cc4c(cc3Cl)NC(=O)C4)CC2)cc1,1.63 µM [inhibitor] (active) and 5.17 µM [inhibitor] (active),–
CCCN1CNc2c(c(=O)[nH]c(=S)n2CCC(C)C)C1,–,2.28% (inactive)
CCCN1CNc2c(c(=O)[nH]c(=S)n2CCc2ccc(Cl)cc2Cl)C1,1.26 µM (active),–
CCCN1CNc2c(c(=O)[nH]c(=S)n2CCc2ccc(C)cc2)C1,11.2 µM (active),–
CCCN1CNc2c(c(=O)[nH]c(=S)n2CCc2ccccc2OC)C1,11.2 µM (active),–
CC(=O)c1ccc(N2CCN(S(=O)(=O)c3ccc4[nH]c(=O)oc4c3)CC2)cc1,–,-5.47% (inactive)

Structure (SMILES),Potency,"activity change, negative = inhibition"
O=Cc1ccc(N2CCN(S(=O)(=O)c3ccc4c(c3)CC(=O)N4)CC2)cc1,4.11 µM [inhibitor] (active),–
COc1ccc(CCn2c3c(c(=O)[nH]c2=S)CN(CC(C)C)CN3)cc1OC,0.631 µM (active),–
CC(=O)c1ccc(N2CCN(S(=O)(=O)c3ccc4c(c3)C(Cl)(Cl)C(=O)N4)CC2)cc1,41.1 µM [inhibitor] (active),–
CCCCN1C[C@H](O)[C@@H](O)[C@H](O)[C@H]1CO,–,-96.3% (inactive)
N#CC(=C(\N)Sc1ccccc1N)/C(C#N)=C(/N)Sc1ccccc1N,44.7 µM (active),–
CC(=O)c1ccc(N2CCN(S(=O)(=O)c3ccc(N4CCCC4=O)cc3)CC2)cc1,–,-2.38% (inactive)
CCCN1CNc2c(c(=O)[nH]c(=S)n2CCc2ccccc2Cl)C1,2.51 µM (active),–
CCCN1CNc2c(c(=O)[nH]c(=S)n2CCc2cccc(OC)c2)C1,2.51 µM (active),–
CCCN1CNc2c(c(=O)[nH]c(=S)n2Cc2ccc(OC)c(OC)c2)C1,2.82 µM (active),–
COc1ccc(CCn2c(=S)[nH]c(=O)c3[nH]cnc32)cc1OC,–,11.1% (inactive)
COc1ccc(CCn2c(=S)[nH]c(=O)c3nccnc32)cc1OC,–,-4.4% (inactive)
CCCN1CNc2c(c(=O)[nH]c(=S)n2CCc2cc(C)cc(C)c2)C1,3.16 µM (active),–
CCCN1CNc2c(c(=O)[nH]c(=S)n2CCc2cccc(Cl)c2Cl)C1,0.158 µM (active),–
CCCN1CNc2c(c(=O)[nH]c(=S)n2CCc2cccs2)C1,7.94 µM (active),–
CC(=O)c1ccc(N2CCN(C(=O)c3ccc4c(c3)CCC(=O)N4)CC2)cc1,–,-4.65% (inactive)
CCCN1CNc2c(c(=O)[nH]c(=S)n2CCc2cc(OC)cc(OC)c2)C1,0.708 µM (active),–
COc1ccc(CCn2c(=S)[nH]c(=O)c3c(C)cc(C)nc32)cc1OC,–,7.14% (inactive)
Cc1nc(N=Nc2cc(S(=O)(=O)O)c3cc([N+](=O)[O-])cc(S(=O)(=O)O)c3c2)c(COP(=O)(O)O)c(C=O)c1O,–,-33.5% (inactive)
COc1ccc(CCc2c[nH]c(=O)c3cncnc23)cc1OC,–,2.32% (inactive)
O=c1[nH]cc(C#Cc2ccccc2)c2ncncc12,–,-9.19% (inactive)

# From PubChem BioAssay AID2110 (National Center for Advancing Translational Sciences (NCATS), 2009)
